Results as given in PubChem BioAssay (Tox21).
Results filed as inconclusive are left out. Active and inactive are the calls of the source. Unless noted, calls come from the whole dose curve; as a rule, active = well fitted curve in the direction sought with a large enough effect in the repeat runs; inconclusive = weak or mixed curves; inactive = no such curve, though single readings can be large; an effect the other way counts as inactive or inconclusive.

What was measured:
[1] = qHTS assay to identify small molecule agonists of H2AX (AID 1224845; active = well fitted activation curve with a large enough effect in the signal ratio in the repeat runs, not every such curve was filed as active; the % refers to the signal ratio)
How it was run: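 Phospho-H2AX Ser139 measured by HTRF (ex 320 nm; em 665 and 620 nm) after 24 hr antibody incubation. Compounds, 15 concentrations, 0.76% DMSO, were applied to CHO-K1 cells for 3hr at 37C before lysis.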

[2] = qHTS assay to identify small molecule agonists of the hypoxia (HIF-1) signaling pathway (AID 1224846; active = well fitted activation curve with a large enough effect in the signal ratio in the repeat runs, not every such curve was filed as active; the % refers to the signal ratio)
How it was run: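 Hypoxia-pathway activation was scored as increased beta-lactamase from an HRE-controlled reporter in ME-180 cells; plated at 2,000 cells per well with 0.5% dialyzed FBS, they were exposed 17 hrs to compounds and then given CCF4-AM.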

[3] = qHTS assay to identify small molecule agonists of the estrogen related receptor (ERR) signaling pathway from Tox21 library (AID 1224849; calls by dose curve; note: nearly all actives have a fitted effect of over 15% in size); conditions: ERR reporter cell line, ONE-Glo luciferase, 18 h; at 92.4 µM (top of the series) unless noted
How it was run: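 Six hours post-seeding at 37 C/5% CO2, ERR cells receive DMSO-solubilised compounds; after 18 h at 37 C, ONE-Glo reagent is applied and luminescence recorded.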

[4] = qHTS RealTime-Glo MT Cell Viability Assay in HepG2 cells - 24 hour (AID 1224867); note: nearly all actives have a fitted effect of over 50% in size; note: potency is the fitted concentration of half-maximal effect
How it was run: (§1)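 qHTS, HepG2, 600 cells/well, RealTime-Glo (NanoLuc + prosubstrate) added with cells; 5 h preincubation; DMSO compound addition; 37 C; luminescence at 0/8/16/24/32/40 h.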

[5] = qHTS RealTime-Glo MT Cell Viability Assay in HEK293 cells - 32 hour (AID 1224868); note: nearly all actives have a fitted effect of over 50% in size; note: potency is the fitted concentration of half-maximal effect
How it was run: (§2)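 Assay medium contained NanoLuc luciferase plus cell-permeant prosubstrate, added with HEK293 cells at 600 cells/well. After 5 h at 37 C/5% CO2 compounds were added; plates stayed at 37 C for 40 h with serial luminescence reads.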

[6] = A CellTox Green Cytotoxicity Assay to monitor cytotoxicity in HEK293 cells - 0 hour (AID 1224869); note: nearly all actives have a fitted effect of over 50% in size
How it was run: (§3)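 Seeding of HEK293 cells together with cytotoxicity dye preceded a 5 h incubation at 37 C/5% CO2. Test compounds in DMSO were then added and fluorescence monitored across 40 h.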

[7] = qHTS RealTime-Glo MT Cell Viability Assay in HepG2 cells - 40 hour (AID 1224870); note: nearly all actives have a fitted effect of over 50% in size; note: potency is the fitted concentration of half-maximal effect
How it was run: (§4)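 Real-time viability: cells seeded at 600 per well together with NanoLuc and cell-permeant prosubstrate, compounds added after 5 h incubation. Luminescence tracked at 0, 8, 16, 24, 32 and 40 h of exposure.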

[8] = A CellTox Green Cytotoxicity Assay to monitor cytotoxicity in HEK293 cells - 40 hour (AID 1224871); note: nearly all actives have a fitted effect of over 45% in size; note: potency is the fitted concentration of half-maximal effect
How it was run: as §3

[9] = qHTS RealTime-Glo MT Cell Viability Assay in HEK293 cells - 16 hour (AID 1224872); note: nearly all actives have a fitted effect of over 50% in size; note: potency is the fitted concentration of half-maximal effect
How it was run: as §2

[10] = qHTS RealTime-Glo MT Cell Viability Assay in HepG2 cells - 8 hour (AID 1224873); note: nearly all actives have a fitted effect of over 55% in size; note: potency is the fitted concentration of half-maximal effect
How it was run: as §4

[11] = qHTS RealTime-Glo MT Cell Viability Assay in HEK293 cells - 40 hour (AID 1224874); conditions: RealTime-Glo luminescence; max response: hits give low values; note: nearly all actives have a fitted effect of over 50% in size; note: potency is the fitted concentration of half-maximal effect
How it was run: (§5)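 Tox21 screen in HEK293 using RealTime-Glo MT chemistry, with cells and reagent co-dispensed. Luminescence proportional to viable cell number was captured at intervals during 40 h compound exposure at 37 C.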

[12] = A CellTox Green Cytotoxicity Assay to monitor cytotoxicity in HEK293 cells - 24 hour (AID 1224875); note: nearly all actives have a fitted effect of over 45% in size; note: potency is the fitted concentration of half-maximal effect
How it was run: as §3

[13] = A CellTox Green Cytotoxicity Assay to monitor cytotoxicity in HepG2 cells - 16 hour (AID 1224876); note: nearly all actives have a fitted effect of over 45% in size; note: potency is the fitted concentration of half-maximal effect
How it was run: (§6)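 Nonlytic assay: viable cells exclude the dye, so fluorescence scales with cell death. HepG2 at 600 cells/well, compounds added after 5 h, signal read across 40 h.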

[14] = qHTS RealTime-Glo MT Cell Viability Assay in HepG2 cells - 32 hour (AID 1224877); note: nearly all actives have a fitted effect of over 55% in size; note: potency is the fitted concentration of half-maximal effect
How it was run: as §1

[15] = A CellTox Green Cytotoxicity Assay to monitor cytotoxicity in HepG2 cells - 40 hour (AID 1224879); note: nearly all actives have a fitted effect of over 40% in size; note: potency is the fitted concentration of half-maximal effect
How it was run: as §6

[16] = A CellTox Green Cytotoxicity Assay to monitor cytotoxicity in HEK293 cells - 32 hour (AID 1224881); note: nearly all actives have a fitted effect of over 40% in size; note: potency is the fitted concentration of half-maximal effect
How it was run: as §3

[17] = qHTS assay to identify small molecule agonists of H2AX - cell viability counter screen (AID 1224847; calls by dose curve;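 note: wild-type CHO-K1 cells; top concentration of the series differs between compounds; nearly all actives have a fitted effect of over 30% in size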)
How it was run: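 Cells plated first: CHO-K1, 1000 per well in 10% FBS medium, incubated overnight at 37C. Then 15-point compound titration added (final DMSO 0.76%) for 3 hr. Finally CellTiter-Glo added and luminescence read.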

[18] = qHTS RealTime-Glo MT Cell Viability Assay in HEK293 cells - 0 hour (AID 1224880); note: top concentration of the series differs between compounds; nearly all actives have a fitted effect of over 45% in size
How it was run: as §5

[19] = A CellTox Green Cytotoxicity Assay to monitor cytotoxicity in HepG2 cells - 24 hour (AID 1224878); note: nearly all actives have a fitted effect of over 45% in size
How it was run: as §6

[20] = qHTS assay to identify small molecule antagonists of the estrogen related receptor (ERR) signaling pathway from Tox21 library (AID 1224848); note: nearly all actives have a fitted effect of over 50% in size
How it was run: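 Antagonist-mode screen of the Tox21 10K library in an NTP-provided ERR reporter cell line; 18 h compound exposure at 37 C, luminescence measured with ONE-Glo.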
% is set by controls: 0 for no effect and ±100 for the full control effect.

O[C@@H](CNC[C@H](O)[C@H]1CCc2cc(F)ccc2O1)[C@@H]1CCc2cc(F)ccc2O1
inactive: Potency [1] | outcome [2] | activity change, positive = activation [3] -67.5% [at 42.5 µM] | Potency [6]
active: Potency [4] 16.9 µM | Potency [5] 19 µM | Potency [7] 15.1 µM | Potency [8] 26.8 µM | Potency [9] 19 µM | Potency [10] 21.3 µM | Potency [11] 19 µM | Potency [12] 26.8 µM | Potency [13] 16.9 µM | Potency [14] 15.1 µM | Potency [15] 10.7 µM | Potency [16] 26.8 µM

CCCc1nc2c(C)cc(-c3nc4ccccc4n3C)cc2n1Cc1ccc(-c2ccccc2C(=O)O)cc1
inactive: Potency [1] | Potency [17] | Potency [4] | Potency [6] | Potency [7] | Potency [12] | Potency [13] | Potency [14] | Potency [15] | Potency [18] | Potency [16]

Cc1ccc(N(CC2=NCCN2)c2cccc(O)c2)cc1
inactive: Potency [1] | Potency [17] | Potency [4] | Potency [5] | Potency [6] | Potency [7] | Potency [8] | Potency [9] | Potency [10] | max response [11] -23.3% | Potency [12] | Potency [13] | Potency [14] | Potency [19] | Potency [15] | Potency [18] | Potency [16]

CC(C)c1ccc(C(=O)N=C(N)N)cc1S(C)(=O)=O
inactive: Potency [1] | Potency [17] | Potency [4] | Potency [5] | Potency [7] | Potency [8] | Potency [9] | Potency [10] | max response [11] 18.4% | Potency [12] | Potency [13] | Potency [14] | Potency [15] | Potency [18] | Potency [16]

Oc1ccc2c(c1)Cc1ccccc1-2
active: Potency [5] 19.5 µM | Potency [9] 21.9 µM | Potency [11] 19.5 µM
inactive: Potency [1] | outcome [2] | Potency [20] | Potency [4] | Potency [6] | Potency [7] | Potency [10] | Potency [12] | Potency [14] | Potency [18] | Potency [16]

C[C@H](CS)C(=O)N1CCC[C@H]1C(=O)O
inactive: Potency [1] | Potency [17] | Potency [4] | Potency [5] | Potency [6] | Potency [7] | Potency [9] | Potency [10] | max response [11] 9.42% | Potency [12] | Potency [13] | Potency [14] | Potency [18] | Potency [16]

CC12CC3CC(C)(C1)CC(N)(C3)C2
inactive: Potency [1] | Potency [17] | Potency [20] | activity change, positive = activation [3] -0.576% [at 42.5 µM] | Potency [4] | Potency [5] | Potency [6] | Potency [7] | Potency [8] | Potency [9] | Potency [10] | max response [11] 3.93% | Potency [13] | Potency [14] | Potency [19] | Potency [15] | Potency [18] | Potency [16]

CCN(CC)CCNC(=O)c1cc(Cl)c(N)cc1OC
inactive: Potency [1] | Potency [17] | Potency [4] | Potency [5] | Potency [6] | Potency [7] | Potency [10] | max response [11] -5.88% | Potency [12] | Potency [13] | Potency [14] | Potency [19] | Potency [15] | Potency [18] | Potency [16]

CCCCCCCC/C=C\CCCCCCCC(=O)OCCO
inactive: Potency [1] | outcome [2] | Potency [17] | Potency [5] | Potency [6] | Potency [7] | Potency [8] | Potency [10] | max response [11] -0.425% | Potency [13] | Potency [14] | Potency [19] | Potency [18] | Potency [16]

CC(C(=O)O)c1ccc(C(=O)c2cccs2)cc1 (stereo not given)
inactive: Potency [1] | Potency [17] | Potency [4] | Potency [5] | Potency [6] | Potency [7] | Potency [9] | Potency [10] | max response [11] 0.273% | Potency [12] | Potency [13] | Potency [19] | Potency [18] | Potency [16]

O=C(O)c1cc(Cl)cc(Cl)c1O
inactive: Potency [1] | outcome [2] | Potency [20] | activity change, positive = activation [3] 0.37% | Potency [4] | Potency [5] | Potency [6] | Potency [7] | Potency [9] | Potency [10] | max response [11] -0.228% | Potency [12] | Potency [13] | Potency [14] | Potency [19] | Potency [18] | Potency [16]

CC(=O)N[C@@H](Cc1ccc(O)cc1)C(=O)O
inactive: Potency [1] | Potency [17] | Potency [20] | activity change, positive = activation [3] 1.4% [at 42.5 µM] | Potency [4] | Potency [5] | Potency [6] | Potency [7] | Potency [8] | Potency [9] | Potency [10] | max response [11] 8.17% | Potency [13] | Potency [14] | Potency [19] | Potency [15] | Potency [18] | Potency [16]

CC(=O)OC(C)C[N+](C)(C)C (stereo not given)
inactive: Potency [1] | Potency [17] | Potency [20] | activity change, positive = activation [3] 7.44% [at 42.5 µM] | Potency [4] | Potency [5] | Potency [7] | Potency [8] | Potency [9] | Potency [10] | max response [11] -1.13% | Potency [12] | Potency [13] | Potency [14] | Potency [19] | Potency [18] | Potency [16]

O=C(O)c1cccc(C[C@@H]2COc3ccc(OCc4nc5cc(F)ccc5s4)cc3[C@@H]2O)c1
inactive: Potency [1] | outcome [2] | Potency [4] | Potency [5] | Potency [6] | Potency [7] | Potency [8] | Potency [9] | Potency [10] | max response [11] 4.74% | Potency [12] | Potency [13] | Potency [14] | Potency [19] | Potency [15] | Potency [18] | Potency [16]

O=C(CCS)OCC(COC(=O)CCS)(COC(=O)CCS)COC(=O)CCS
inactive: Potency [1] | Potency [17] | Potency [4] | Potency [6] | Potency [7] | Potency [8] | Potency [10] | Potency [13] | Potency [14] | Potency [19] | Potency [15] | Potency [18] | Potency [16]
